Experimental data published in PubChem BioAssay AID485314 (National Center for Advancing Translational Sciences (NCATS), 2010).
The whole screen tested about 340,000 compounds, of which about 4,500 (1.3%) were called active. Not shown: some 5% with an inconclusive outcome. This is one part of a sample in which actives are shown more often than they occur. Values without a mark were called inactive. The call rests on the fitted dose curve; in most records, active means well fitted inhibition curve with a large enough effect; inconclusive means small, poorly fitted or top-dose-only effect, or another doubt; inactive means no such curve, though single readings can be large or run the other way.

Molecular target: DNA polymerase beta (Homo sapiens) (UniProt P06746)
Assay: qHTS Assay for Inhibitors of DNA Polymerase Beta
Settings: Pol beta primer extension/strand displacement, fluorescence kinetic; series mostly up to 114 µM; activity change, negative = inhibition: at the top concentration
Procedure, shortened: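 Enzyme-only controls used 10 nM Pol beta; buffer lacking enzyme served as negative control. Compound preincubated 15 min, then 50 nM substrate added; 0 and 10 min reads at room temperature.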
On the % scale 0 is the no-effect control and ±100 the full control effect; potency means the concentration at half of the fitted maximal effect.

SMILES	activity change, negative = inhibition [%]	Potency
CCc1nnc(NC(=O)/C=C/c2ccc(C)o2)s1	-10.9	–
CC(C)c1ccc(Nc2nnc(SCC(=O)c3nnc(-c4ccccc4)o3)s2)cc1	–	39.8 µM (active)
COc1ccccc1OCCOc1ccc(/C=C2\C(=N)N3N=C(C)SC3=NC2=O)cc1	-15.8	–
Cc1ccc(Nc2ccc3cc(S(=O)(=O)N4CCCCC4)ccc3n2)cc1F	16.8	–
Cc1nn(CC(=O)O)c(=O)c2cc3cc(F)ccc3n12	16.8	–
O=c1c(NCc2cccs2)nccn1-c1ccccc1	-23.5	–
O=[N+]([O-])C(=c1ccc2c(c1)N1C3=C(CCCC3)CC3CCCCC31N=2)[N+](=O)[O-] (configuration not stated)	–	39.8 µM (active)
Cc1cccc(C)c1-n1c(C)cc(/C=C2\C(=O)NN(c3ccccc3)C2=O)c1C	-1.38	–
Cc1ccc(-c2cc(C(=O)NN)n[nH]2)o1	-2.94	–
COc1cccc(OCc2cc(/C=N/NC(=O)c3nc(Cl)c(Cl)c(N)c3Cl)ccc2OC)c1	6.43	–
O=S(=O)(NCCNS(=O)(=O)c1ccccc1)c1ccccc1	-13.9	–
O=C(C1CCC1)N1CCN(c2ccccc2)CC1	12.2	–
Cc1nn(CC(=O)N/N=C/c2ccc(F)cc2)c(C)c1[N+](=O)[O-]	30.3	–
CCC(CC)C(=O)Nc1ccc(S(=O)(=O)Nc2nccs2)cc1	17.1	–
CCOc1ccc(Nc2nc3c(S(=O)(=O)c4cccc(Cl)c4)nnn3c3ccsc23)cc1	74.9	–
CCOc1ccc(NC(=O)c2cc(S(=O)(=O)N3CCCC3)c[nH]2)cc1	2.74	–
CCCCCn1c(=O)[nH]c2cc(C(=O)NCCN(C)CCCC)ccc2c1=O	-2.03	–
CN=C1S/C(=C\c2ccc(Sc3ccc(Cl)cc3)o2)C(=O)N1C	-12.7	–
O=C1CSC(=S)N1/N=C/c1ccc(O)c([N+](=O)[O-])c1	–	17.8 µM (active)
Cc1c(CCC(=O)O)c(=O)oc2c(C)c(OCc3ccccc3Cl)ccc12	–	12.6 µM (active)
COc1ccc(N2CCN(Cc3nc4c(c(=O)[nH]c(=O)n4C)n3Cc3ccc(Cl)cc3)CC2)cc1	-17.7	–

SMILES	activity change, negative = inhibition [%]	Potency
N#Cc1ccsc1NC(=O)CN1CCN(S(=O)(=O)c2cc(Cl)ccc2Cl)CC1	-2.37	–
CCOCCn1c(-c2ccccc2)nc2ccccc21	-5.52	–
Cc1ccc(OC(=O)CCC(=O)Nc2ccc(Br)cc2)cc1	5.33	–
Cc1cccc(C2=N/C(=C/c3cccs3)C(=O)O2)c1	-0.905	–
O=C(CSc1ncc(-c2ccccc2)[nH]1)Nc1ccc(F)cc1F	1.98	–
O=C(OCc1cc(=O)n2nc(C3CC3)sc2n1)c1ccccc1Cl	15.1	–
O=C(NC1CCCCC1)C1CCCN(S(=O)(=O)c2cccs2)C1 (configuration not stated)	0.533	–
CCN(CC)CCOc1ccc2c(c1)C(=NNC(=O)c1ccccn1)c1cc(OCCN(CC)CC)ccc1-2	–	2.82 µM (active)
Clc1ccccc1CSc1nnc(-c2ccco2)c(-c2ccco2)n1	–	4.47 µM (active)
CCOc1ccc(N(C)S(=O)(=O)c2cc(-c3cnc(C)o3)ccc2OC)cc1	3.9	–
COc1ccc(S(=O)(=O)c2cn(C)c3cc(N4CCCCC4)c(F)cc3c2=O)cc1	-1.37	–
c1ccc(-c2cc(-c3nnc4sc(-c5ccccn5)nn34)[nH]n2)cc1	–	39.8 µM (active)
O=C(NCCc1ccc(Cl)cc1)c1ccc2c(c1)N(Cc1ccc(F)cc1)C(=O)CS2	24.1	–
Cc1cccc(NC(=O)CSc2nc(-c3ccco3)cc(C(F)(F)F)n2)c1C	-2.02	–
Cc1c(CC(=O)N2CCN(C(=O)C3COc4ccccc4O3)CC2)c(=O)oc2c(O)c(O)ccc12 (configuration not stated)	–	0.794 µM (active)
CCOC(=O)Cc1csc(NC(=O)COc2ccc3c(C)cc(=O)oc3c2)n1	–	44.7 µM (active)
COc1ccc(-n2nc(C(=O)NCCc3ccc(Cl)cc3)c3c4ccccc4n(C)c3c2=O)cc1Cl	10.3	–
CC1=CCC2C(=O)N(c3cccc(C(=O)NC(C)c4ccccc4)c3)C(=O)C2C1 (configuration not stated)	–	39.8 µM (active)
CCCn1c2ccccc2c2cnn(CC(=O)N(CC)c3cc(C)ccc3C)c(=O)c21	1.29	–
CCOc1nc(NCCN2CCOCC2)nc(Nc2ccc(C)cc2)n1	32	–
O=C(CC(c1ccccc1)c1cc(Cl)ccc1O)NCCN1CCOCC1 (configuration not stated)	4.17	–

SMILES	activity change, negative = inhibition [%]	Potency
CC(C)c1ccc(NC(=O)Cn2nnc(C(=O)NCCc3ccccc3)c2N)cc1	–	7.94 µM (active)
CCn1c2ccccc2c2cc(CN3CCN(Cc4cccc(Cl)c4)CC3)ccc21	2.61	–
O=C(Nc1ccc(NC(=O)c2cccs2)cn1)c1ccco1	-8.35	–
Cc1ccc(C(=O)NC(C)c2ccccc2)cc1Br (configuration not stated)	-3.8	–
COc1ccccc1OCC(=O)Nc1nnc2n1CCS2	-20.4	–
O=C(Nc1nnc(Cc2ccc(Cl)cc2)s1)c1cccnc1	–	22.4 µM (active)
COc1ccc([N+](=O)[O-])cc1NC(=O)COC(=O)/C=C/c1ccco1	-3.55	–
CCOC(=O)c1c(NC(=O)Cc2coc3ccc(CC)cc23)sc2c1CCC2	18.5	–
O=C(Nc1ccc2nc(SCC(=O)N3CCCc4ccccc43)sc2c1)c1ccc(F)cc1	13.6	–
COc1cc(OC)c(OC)cc1/C=C/c1nc2ccccc2c(=O)n1-c1ccc(Br)c(C)c1	22.7	–
CCCCOc1ccc(CN2C(=O)C(=O)c3cc(Br)cc(C)c32)cc1OC	-0.577	–
COC(=O)c1ccc(NC(=O)CSc2n[nH]c(-c3ccccc3)n2)cc1	-20	–
CN=C1S/C(=C\c2c(OC)cc(OC)cc2OC)C(=O)N1C	10.1	–
COc1cccc(C(=O)NC2=NC(c3ccc(N(C)C)cc3)CC(=O)N2)c1 (configuration not stated)	0.969	–
CC(C)(C)OC(=O)N1CCC(c2c(C(=O)Nc3ccc4c(c3)OCO4)cnn2-c2ccccc2)CC1	-11.1	–
CCN(CC)CCOC(=O)c1ccc(NC(=O)CNC(=O)c2ccccc2)cc1	8.66	–
O=C(CSc1nc2ccccc2nc1Cc1ccccc1)N1CCCCC1	-23.8	–
CCOC(=O)c1c(NC(=O)COc2cc(C)ccc2C(C)C)sc(C)c1C	0.757	–
O=C(/C=C/c1cn(CC(O)CN2CCc3ccccc32)c2ccccc12)c1ccc(Br)cc1 (configuration not stated)	36.6	–
Cc1cc(=O)oc2ccc(OCC(=O)O)cc12	-0.812	–
